Measurements reported in PubChem BioAssay (Tox21).
Records with an inconclusive call do not appear. The source made the active and inactive calls. Unless noted, the call rests on the fitted dose curve; in most records, active means well fitted curve in the direction sought with a large enough effect in the repeat runs; inconclusive means weak or mixed curves; inactive means no such curve, though single readings can be large; an effect the other way counts as inactive or inconclusive.

What was measured:
[1] = qHTS assay to identify small molecule agonists of the hypoxia (HIF-1) signaling pathway - cell viability counter screen (AID 1224844; calls by dose curve; further: nearly all actives have a fitted effect of over 50% in size)
How it was run: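 CellTiter-Glo luminescence read-out, 30 min RT, taken in the same wells as the beta-lactamase HRE reporter assay; HRE-bla ME-180 cells, 0.5% dialyzed FBS, 17 hr compound treatment at 37C, 5% CO2.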

[2] = qHTS assay to identify small molecule agonists of H2AX (AID 1224845; active means well fitted activation curve with a large enough effect in the signal ratio in the repeat runs, not every such curve was filed as active; the % refers to the signal ratio)
How it was run: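 Phospho-H2AX Ser139 measured by HTRF (ex 320 nm; em 665 and 620 nm) after 24 hr antibody incubation. Compounds, 15 concentrations, 0.76% DMSO, were applied to CHO-K1 cells for 3hr at 37C before lysis.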

[3] = qHTS assay to identify small molecule agonists of the hypoxia (HIF-1) signaling pathway (AID 1224846; active means well fitted activation curve with a large enough effect in the signal ratio in the repeat runs, not every such curve was filed as active; the % refers to the signal ratio)
How it was run: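 Beta-lactamase FRET read-out (CCF4-AM substrate) from ME-180 cells carrying an HRE-driven bla reporter, after 17 hrs compound exposure at 37C/5% CO2. Cells were seeded at 2,000 per well in 0.5% dialyzed FBS medium and preincubated 5 hrs.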

[4] = qHTS assay to identify small molecule agonists of H2AX - cell viability counter screen (AID 1224847; calls by dose curve; further: top concentration of the series differs between compounds; nearly all actives have a fitted effect of over 30% in size)
How it was run: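 Quantitative HTS viability measurement: CHO-K1 wild-type cells in serum (10% FBS) medium, short 3 hr drug exposure at 37C with 0.76% DMSO, CellTiter-Glo luminescent detection.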

[5] = qHTS assay to identify small molecule antagonists of the estrogen related receptor (ERR) signaling pathway from Tox21 library (AID 1224848); further: nearly all actives have a fitted effect of over 50% in size
How it was run: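 ERR cell line, 2,000 cells/well. 6 h settle, then compound (DMSO) added; 18 h at 37 C; ONE-Glo luminescence after 30 min RT.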

[6] = qHTS assay to identify small molecule agonists of the estrogen related receptor (ERR) signaling pathway from Tox21 library (AID 1224849; calls by dose curve; further: nearly all actives have a fitted effect of over 15% in size); settings: ERR reporter cell line, ONE-Glo luciferase, 18 h; at 92.4 µM (top of the series) unless noted
How it was run: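 Luminescence readout (ONE-Glo, 30 min RT) after 18 h compound exposure at 37 C of NTP-supplied ERR reporter cells; cells were plated 6 h before compound addition by pin tool.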

[7] = qHTS RealTime-Glo MT Cell Viability Assay in HepG2 cells - 24 hour (AID 1224867); further: nearly all actives have a fitted effect of over 50% in size
How it was run: (§1)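 Tox21 10K library screened in qHTS format on HepG2 cells carrying RealTime-Glo reagents. Compounds were added after a 5 h preincubation, and the luminescent signal from continuous culture was measured repeatedly during 40 h treatment.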

[8] = qHTS RealTime-Glo MT Cell Viability Assay in HEK293 cells - 32 hour (AID 1224868); further: top concentration of the series differs between compounds; nearly all actives have a fitted effect of over 50% in size
How it was run: (§2)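 Luminescence generated by NanoLuc from substrate produced by living HEK293 cells served as the viability signal. Each value reflects the reading at its stated time point during continuous 40 h compound exposure at 37 C.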

[9] = A CellTox Green Cytotoxicity Assay to monitor cytotoxicity in HEK293 cells - 0 hour (AID 1224869); further: nearly all actives have a fitted effect of over 50% in size
How it was run: (§3)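 Read-out: fluorescence of a cell-impermeant cyanine dye staining DNA of dead cells, proportional to cytotoxicity. HEK293, 600 cells/well with reagent, compound (23 nL DMSO) added after 5 h; reads at 0, 8, 16, 24, 32, 40 h.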

[10] = qHTS RealTime-Glo MT Cell Viability Assay in HepG2 cells - 40 hour (AID 1224870); further: nearly all actives have a fitted effect of over 50% in size
How it was run: (§4)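 Real-time viability: cells seeded at 600 per well together with NanoLuc and cell-permeant prosubstrate, compounds added after 5 h incubation. Luminescence tracked at 0, 8, 16, 24, 32 and 40 h of exposure.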

[11] = A CellTox Green Cytotoxicity Assay to monitor cytotoxicity in HEK293 cells - 40 hour (AID 1224871); further: nearly all actives have a fitted effect of over 45% in size
How it was run: as §3

[12] = qHTS RealTime-Glo MT Cell Viability Assay in HEK293 cells - 16 hour (AID 1224872)
How it was run: as §2

[13] = qHTS RealTime-Glo MT Cell Viability Assay in HepG2 cells - 8 hour (AID 1224873); further: nearly all actives have a fitted effect of over 55% in size
How it was run: as §4

[14] = qHTS RealTime-Glo MT Cell Viability Assay in HEK293 cells - 40 hour (AID 1224874); settings: RealTime-Glo luminescence; max response: hits give low values; further: nearly all actives have a fitted effect of over 50% in size
How it was run: (§5)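 Luminescence readout at each listed time point; HEK293, 600 cells/well, RealTime-Glo MT reagent added with cells; compounds pinned (23 nL in DMSO) after 5 h at 37 C; continuous culture at 37 C.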

[15] = A CellTox Green Cytotoxicity Assay to monitor cytotoxicity in HEK293 cells - 24 hour (AID 1224875); further: nearly all actives have a fitted effect of over 45% in size
How it was run: as §3

[16] = A CellTox Green Cytotoxicity Assay to monitor cytotoxicity in HepG2 cells - 16 hour (AID 1224876); further: nearly all actives have a fitted effect of over 45% in size
How it was run: (§6)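 HepG2, 600 cells/well premixed w/ CellTox Green; 5 h settle, 37 C/5% CO2; pintool cpd add (DMSO); 37 C, 40 h; fluorescence read at 0, 8, 16, 24, 32, 40 h.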

[17] = qHTS RealTime-Glo MT Cell Viability Assay in HepG2 cells - 32 hour (AID 1224877); further: nearly all actives have a fitted effect of over 55% in size
How it was run: as §1

[18] = A CellTox Green Cytotoxicity Assay to monitor cytotoxicity in HepG2 cells - 24 hour (AID 1224878); further: nearly all actives have a fitted effect of over 45% in size
How it was run: as §6

[19] = A CellTox Green Cytotoxicity Assay to monitor cytotoxicity in HepG2 cells - 40 hour (AID 1224879); further: nearly all actives have a fitted effect of over 40% in size
How it was run: as §6

[20] = qHTS RealTime-Glo MT Cell Viability Assay in HEK293 cells - 0 hour (AID 1224880)
How it was run: as §5
On the % scale 0 is the no-effect control and ±100 the full control effect.

O=C(NN1CCCC1)NS(=O)(=O)c1ccc(Cl)cc1
inactive: Potency [1] | Potency [2] | outcome [3] | Potency [4] | Potency [5] | activity change, positive = activation [6] 5.66% [at 42.5 µM] | Potency [7] | Potency [8] | Potency [9] | Potency [10] | Potency [11] | Potency [12] | Potency [13] | max response [14] 15.3% | Potency [15] | Potency [16] | Potency [17] | Potency [18] | Potency [19] | Potency [20]

CC(=O)OCCc1ccccc1
inactive: Potency [1] | Potency [2] | outcome [3] | Potency [4] | Potency [7] | Potency [8] | Potency [9] | Potency [10] | Potency [11] | Potency [12] | Potency [13] | Potency [16] | Potency [18] | Potency [19] | Potency [20]

CCOc1ccc(NC(=O)CC(C)=O)cc1
inactive: Potency [1] | Potency [2] | outcome [3] | Potency [4] | Potency [5] | activity change, positive = activation [6] -8.93% | Potency [7] | Potency [8] | Potency [9] | Potency [10] | Potency [11] | Potency [13] | max response [14] -6.1% | Potency [15] | Potency [17] | Potency [18] | Potency [19] | Potency [20]

CC(C)(Oc1ccc(Cl)cc1)C(=O)OCCCOC(=O)C(C)(C)Oc1ccc(Cl)cc1
inactive: Potency [1] | Potency [2] | outcome [3] | Potency [4] | Potency [7] | Potency [8] | Potency [9] | Potency [10] | Potency [11] | Potency [13] | max response [14] -17.7% | Potency [15] | Potency [16] | Potency [17] | Potency [18] | Potency [20]

O=C(CCN1CCN2CCCC2C1)N1c2ccccc2Sc2ccc(Cl)cc21 (stereo not given)
inactive: activity change, negative = cytotoxicity [1] 1.19% [at 15.8 µM] | activation (H2AX phosphorylation) [2] -2.77% [at 31.6 µM] | activation [3] -0.917% [at 15.8 µM] | activity change, negative = cytotoxicity [4] -4.72% [at 31.6 µM] | activity, negative = inhibition [5] -23.7% [at 19 µM] | activity change, positive = activation [6] -13.2% [at 19 µM] | activity change, negative = cytotoxicity [7] -4.92% [at 15.8 µM] | cytotoxicity [9] -5.19% [at 15.8 µM] | activity change, negative = cytotoxic [10] -2.23% [at 15.8 µM] | cytotoxicity increase [11] 2.75% [at 15.8 µM] | activity change, negative = cytotoxicity [12] -13.3% [at 15.8 µM] | viability change, negative = cytotoxic [13] -2.56% [at 15.8 µM] | max response [14] -21.5% | activity change [15] 0.914% [at 15.8 µM, hits give high values] | cytotoxicity increase [16] 6.02% [at 15.8 µM] | activity change, negative = cytotoxic [17] -4.67% [at 15.8 µM] | cytotoxicity [18] 14.6% [at 15.8 µM] | activity change, negative = cytotoxicity [20] -6.17% [at 15.8 µM]

CC(C)c1cccc(C(C)C)c1NC(=O)NS(=O)(=O)c1cc(C(C)(C)O)co1
inactive: Potency [1] | Potency [2] | outcome [3] | Potency [4] | Potency [7] | Potency [8] | Potency [9] | Potency [10] | Potency [11] | Potency [12] | Potency [13] | max response [14] 6.33% | Potency [15] | Potency [16] | Potency [17] | Potency [18] | Potency [19] | Potency [20]

NC(=S)N/N=C/c1cccnc1
inactive: Potency [1] | Potency [2] | outcome [3] | Potency [4] | Potency [5] | activity change, positive = activation [6] 0.0845% [at 42.5 µM] | Potency [7] | Potency [9] | Potency [10] | Potency [11] | max response [14] 6.57% | Potency [15] | Potency [17] | Potency [18] | Potency [19] | Potency [20]

CC(=O)/C=C/C1C(C)=CCCC1(C)C (stereo not given)
inactive: Potency [1] | Potency [2] | outcome [3] | Potency [4] | Potency [7] | Potency [8] | Potency [9] | Potency [10] | Potency [11] | Potency [12] | Potency [13] | max response [14] 0% | Potency [15] | Potency [16] | Potency [17] | Potency [18] | Potency [19] | Potency [20]

O=c1[nH]cnc2ccccc12
inactive: Potency [1] | Potency [2] | outcome [3] | Potency [4] | Potency [7] | Potency [8] | Potency [9] | Potency [10] | Potency [11] | max response [14] -7.9% | Potency [15] | Potency [16] | Potency [17] | Potency [18] | Potency [19] | Potency [20]

Cc1c(Cn2ccnc2)c2ccccc2n1CCC(=O)O
inactive: Potency [1] | Potency [2] | outcome [3] | Potency [4] | Potency [7] | Potency [8] | Potency [9] | Potency [10] | Potency [11] | Potency [13] | max response [14] 4.63% | Potency [15] | Potency [17] | Potency [18] | Potency [19] | Potency [20]

CCN(CC)C(C)CN1c2ccccc2Sc2ccccc21 (stereo not given)
inactive: Potency [1] | Potency [2] | outcome [3] | Potency [4] | Potency [7] | Potency [8] | Potency [9] | Potency [10] | Potency [11] | Potency [12] | Potency [13] | Potency [15] | Potency [16] | Potency [17] | Potency [18] | Potency [19] | Potency [20]

CCCCCCCCCC(=O)OCC
inactive: Potency [1] | Potency [2] | outcome [3] | Potency [4] | Potency [7] | Potency [8] | Potency [9] | Potency [10] | Potency [11] | Potency [12] | Potency [13] | Potency [16] | Potency [17] | Potency [18] | Potency [19] | Potency [20]

CCCCCCCCCCCCCCCC(=O)OC/C=C(C)/C=C/C=C(C)/C=C/C1=C(C)CCCC1(C)C
inactive: Potency [1] | Potency [2] | outcome [3] | Potency [7] | Potency [8] | Potency [9] | Potency [10] | Potency [11] | Potency [12] | Potency [13] | max response [14] -5.46% | Potency [15] | Potency [16] | Potency [17] | Potency [18] | Potency [19] | Potency [20]

Cc1ccc2c(ccc3ccccc32)c1
inactive: Potency [1] | Potency [2] | outcome [3] | Potency [7] | Potency [9] | Potency [10] | Potency [11] | Potency [12] | Potency [13] | Potency [15] | Potency [17] | Potency [18] | Potency [19] | Potency [20]
